Bioassay records deposited in PubChem BioAssay by several laboratories.
Compounds with a hit are over-represented: about 3.6% of the library has one in this group of screens.
FAS TE block: blocks the thioesterase domain of human fatty acid synthase; hit rate 0.67% among 360,000; recombinant FAS-TE, OMFH fluorogenic substrate, fluorescence endpoint; P49327; inhibition, % at 15 µM; AID 602261;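 active = compounds whose normalised, plate-corrected inhibition of enzyme fluorescence in the single-dose primary screen is 50% or more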;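 note: 0% = DMSO with enzyme and 100% = substrate without enzyme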
Myeloid diff 2: myeloid differentiation induction; calls only at 10 µM; ER-HoxA9 myeloid progenitors, lysozyme-GFP differentiation, flow cytometry; hit rate 1% among 360,000;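 active = normalized GFP-positive differentiation at or above the plate's own cutoff, the solvent-only control mean plus 3 SD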;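 note: cells exposed to compound for four days before flow analysis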
NadD block: NadD (S. aureus) enzyme inhibition; purified NadD enzyme, colorimetric absorbance read-out; hit rate 0.78% among 360,000; AID 602399; inhibition, % at 20 µM; in the data active = inhibition above about 26%
CRFBP-R2 block: CRF-BP/CRF-R2 complex antagonism; hit rate 0.59% among 350,000; HEK293 CRF-R2/CRF-BP, CRF-induced calcium fluorescence; inhibition, % at 11.8 µM;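 active = inhibition of the ligand-induced calcium signal above about 50% at the single tested concentration, limit read from the data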
CendR NRP1 mod: modulators of CendR peptide binding to human neuropilin-1. FAM-RPARPAR peptide binding to NRP-1, fluorescence polarization. AID 602438. hit rate 0.85% among 360,000. O14786. inhibition, % at 25 µM;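 active = inhibition or corrected inhibition above about 18%, plus a signal ratio from 0.5 to 1.5, limit read from the data, passing the limit was not always enough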
Target sequence (O14786 whole entry, looked up): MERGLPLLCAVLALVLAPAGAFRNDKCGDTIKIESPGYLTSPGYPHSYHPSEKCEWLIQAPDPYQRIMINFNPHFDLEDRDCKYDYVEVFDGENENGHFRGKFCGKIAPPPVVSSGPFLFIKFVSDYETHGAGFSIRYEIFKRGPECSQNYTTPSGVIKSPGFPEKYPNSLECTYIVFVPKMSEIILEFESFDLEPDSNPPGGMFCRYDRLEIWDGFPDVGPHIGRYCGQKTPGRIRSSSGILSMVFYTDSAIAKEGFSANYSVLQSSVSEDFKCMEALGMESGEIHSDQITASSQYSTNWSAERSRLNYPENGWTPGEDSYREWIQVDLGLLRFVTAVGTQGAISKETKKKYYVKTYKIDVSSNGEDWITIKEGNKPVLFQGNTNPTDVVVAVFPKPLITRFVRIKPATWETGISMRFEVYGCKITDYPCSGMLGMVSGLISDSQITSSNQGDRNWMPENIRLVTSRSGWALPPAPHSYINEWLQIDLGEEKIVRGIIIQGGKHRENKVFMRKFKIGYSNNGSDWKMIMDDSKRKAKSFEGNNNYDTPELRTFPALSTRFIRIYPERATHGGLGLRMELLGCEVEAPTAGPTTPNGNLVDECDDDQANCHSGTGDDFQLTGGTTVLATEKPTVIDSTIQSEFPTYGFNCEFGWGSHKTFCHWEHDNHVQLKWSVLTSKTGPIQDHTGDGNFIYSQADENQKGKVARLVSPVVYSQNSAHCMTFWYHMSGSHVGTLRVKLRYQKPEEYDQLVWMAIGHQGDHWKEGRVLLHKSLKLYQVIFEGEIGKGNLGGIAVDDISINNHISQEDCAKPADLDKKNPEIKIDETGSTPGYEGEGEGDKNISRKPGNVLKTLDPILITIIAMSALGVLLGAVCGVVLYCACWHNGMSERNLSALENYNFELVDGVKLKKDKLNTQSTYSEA
Active calls of the source: *.

`CC(C)CC(=O)NC(=S)Nc1ccc(N2CCOCC2)cc1` gave FAS TE block -6, Myeloid diff 2 active, NadD block 4, CRFBP-R2 block 14 and CendR NRP1 mod 1.
`O=C(c1ccc(S(=O)(=O)N2CCOCC2)cc1)N1CCc2ccccc21` gave FAS TE block 0, Myeloid diff 2 inactive, NadD block 0, CRFBP-R2 block -2 and CendR NRP1 mod 24*.
COc1ccc(F)cc1S(=O)(=O)Nc1cc2c3c(c1)CCC(=O)N3CCC2 was read as FAS TE block -8, Myeloid diff 2 inactive, NadD block -1, CRFBP-R2 block 0 and CendR NRP1 mod -6.
For O=C(NCc1cccs1)c1ccc(Cl)c(S(=O)(=O)N2CCOCC2)c1 the results were FAS TE block -8, Myeloid diff 2 inactive, NadD block -2, CRFBP-R2 block 5 and CendR NRP1 mod 31*.
For CC(C)OC(=O)c1cc(C(=O)c2cc(Cl)ccc2O)coc1=N the results were FAS TE block -2, Myeloid diff 2 active, NadD block 1, CRFBP-R2 block 2 and CendR NRP1 mod -28.
CCn1c(=N)n(CC(O)COc2ccc(C)cc2)c2ccccc21 (stereo not drawn) was read as FAS TE block -6, Myeloid diff 2 inactive, NadD block -9, CRFBP-R2 block -15 and CendR NRP1 mod -4.
Cc1cccc(NC(=O)CSc2nnc(CSc3nc(C)cc(C)n3)n2Cc2ccco2)c1 was read as FAS TE block 2, Myeloid diff 2 active, NadD block 3, CRFBP-R2 block 3 and CendR NRP1 mod 9.
CCOc1ccc(C(=O)NNC(=O)CCNC(=O)c2ccc(Br)cc2)cc1OC was read as FAS TE block -9, Myeloid diff 2 inactive, NadD block 1, CRFBP-R2 block -4 and CendR NRP1 mod 8.
For COc1ccccc1NC(=O)c1ccc(-c2ccc(Br)cc2)o1 the results were FAS TE block 22, Myeloid diff 2 active, NadD block -11, CRFBP-R2 block -22 and CendR NRP1 mod -16.
For COc1cccc2cc(-c3csc(CCn4nc(C)cc4C)n3)c(=O)oc12 the results were FAS TE block 6, Myeloid diff 2 inactive, NadD block 11, CRFBP-R2 block 18 and CendR NRP1 mod -3.
Screening COc1ccc(NC2CCCN(C(=O)CSc3ccncc3)C2)cc1 (stereo not drawn) returned FAS TE block -3, Myeloid diff 2 inactive, NadD block 3, CRFBP-R2 block -21 and CendR NRP1 mod 23*.
COc1cccc(CC2(CO)CCN(C(=O)NCCc3ccccc3)CC2)c1 was read as FAS TE block -2, Myeloid diff 2 active, NadD block -5, CRFBP-R2 block 1 and CendR NRP1 mod -2.
`CCc1ccc(C2CC(=O)N(c3cccc(F)c3)C3=C2C(=O)OC3)cc1` (stereo not drawn) gave FAS TE block 0, Myeloid diff 2 inactive, NadD block -3, CRFBP-R2 block -19 and CendR NRP1 mod 27*.
Screening O=C(NCc1ccco1)c1cc(-c2ccccc2)nc2ccccc12 returned FAS TE block 3, Myeloid diff 2 inactive, NadD block -4, CRFBP-R2 block -8 and CendR NRP1 mod -5.
For CCNC(=O)CN1C(=O)NC(Cc2ccccc2)(Cc2ccccc2)C1=O the results were FAS TE block -1, Myeloid diff 2 inactive, NadD block -3, CRFBP-R2 block -7 and CendR NRP1 mod 12.
For COc1ccccc1C1SCCN1S(=O)(=O)c1ccccc1 (stereo not drawn) the results were FAS TE block 6, Myeloid diff 2 inactive, NadD block -6, CRFBP-R2 block 108* and CendR NRP1 mod 16.
Screening CCCCC1Cc2[nH][nH]c(=O)c2C(c2ccc(Cl)cc2)O1 (stereo not drawn) returned FAS TE block -22, Myeloid diff 2 inactive, NadD block 7 and CendR NRP1 mod 16.
`CN(c1ccc(F)cc1)S(=O)(=O)c1ccc(Cl)c(C(=O)NCc2ccco2)c1` gave FAS TE block 8, Myeloid diff 2 active, NadD block -7, CRFBP-R2 block 7 and CendR NRP1 mod 3.
Screening CC(C)c1ccc(C2OCC(C)([N+](=O)[O-])CO2)cc1 (stereo not drawn) returned FAS TE block 2, Myeloid diff 2 inactive, NadD block -5, CRFBP-R2 block -18 and CendR NRP1 mod 12.
CC(C)NC(=S)N/N=C/c1ccccc1[N+](=O)[O-] was read as FAS TE block -1, Myeloid diff 2 inactive, NadD block 0, CRFBP-R2 block 15 and CendR NRP1 mod -8.
Screening COC(=O)CCCC1=CC2=C(c3ccccc3)C(=O)C(C)(OC(=O)C3CCCC3)C(=O)C2=CN1Cc1ccco1 (stereo not drawn) returned FAS TE block -3, Myeloid diff 2 inactive, NadD block 9, CRFBP-R2 block -9 and CendR NRP1 mod 30*.
`CCOn1c(=O)c[n+]([O-])c2ccccc21` gave FAS TE block -5, Myeloid diff 2 active, NadD block -5, CRFBP-R2 block 1 and CendR NRP1 mod -27.
`CC(C)NC1CCC(Nc2ccnc3cc(Cl)ccc23)CC1` (stereo not drawn) gave FAS TE block -9, Myeloid diff 2 active, NadD block 0, CRFBP-R2 block 0 and CendR NRP1 mod 10.
CCCN(C(=O)CSc1n[nH]c(-c2ccc(OC)cc2)n1)c1c(N)n(Cc2ccccc2)c(=O)[nH]c1=O was read as FAS TE block -10, Myeloid diff 2 active, NadD block 0, CRFBP-R2 block 59* and CendR NRP1 mod -17.
`O=C(Nc1cc2c(cc1[N+](=O)[O-])OCCO2)c1cccnc1` gave FAS TE block -5, Myeloid diff 2 inactive, NadD block 1, CRFBP-R2 block -3 and CendR NRP1 mod -1.
Screening COc1ccc(CN2CCC(n3nccc3NC(=O)CCc3ccccc3)CC2)c(C)c1C returned FAS TE block -2, Myeloid diff 2 inconclusive, NadD block -10, CRFBP-R2 block -7 and CendR NRP1 mod 1.
For O=C(OCc1cc2ccccc2[nH]c1=O)c1ccncc1 the results were FAS TE block -4, Myeloid diff 2 inactive, NadD block -3, CRFBP-R2 block 1 and CendR NRP1 mod 32*.
For Cc1ccc(-n2cc3c(-c4cccc(Br)c4)nnc(C)c3n2)cc1 the results were FAS TE block -34, Myeloid diff 2 active, NadD block 19, CRFBP-R2 block 7 and CendR NRP1 mod 136.
C[C@H](CO)N1C[C@H](C)[C@@H](CN(C)C(=O)Nc2ccccc2)Oc2c(NC(=O)Nc3ccccc3)cccc2C1=O was read as FAS TE block 42, Myeloid diff 2 inactive, NadD block 0, CRFBP-R2 block -12 and CendR NRP1 mod 9.
CCN1C(=O)[C@@H]2Cc3c([nH]c4ccccc34)C(c3cc(OC)c(OC)c(OC)c3)N2C1=S (stereo partly drawn) was read as FAS TE block 8, Myeloid diff 2 active, NadD block 1, CRFBP-R2 block 10 and CendR NRP1 mod -24.
CCN1CCSc2ccc(C(=O)NCc3cccc(Br)c3)cc21 was read as FAS TE block 20, Myeloid diff 2 inactive, NadD block 3, CRFBP-R2 block 7 and CendR NRP1 mod -1.
